An excerpt weighted towards active compounds, which were near 7.4% of everything screened.
FLuc modulator – inhibits or activates purified firefly luciferase, miR-21 counter-screen | actives 6.9% (n = 360,000) | Potency, µM (titrated, usually from 57.5 µM), inactives show top-dose activity change, negative = inhibition, most hits filed as inhibitors | P08659 | AID 588342 | purified FLuc, Km substrates, luminescence inhibition;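 further: plate controls were vehicle for no effect and reference inhibitor for full effect; nearly all actives have a fitted effect of over 55% in size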
Target sequence (P08659 whole entry, looked up): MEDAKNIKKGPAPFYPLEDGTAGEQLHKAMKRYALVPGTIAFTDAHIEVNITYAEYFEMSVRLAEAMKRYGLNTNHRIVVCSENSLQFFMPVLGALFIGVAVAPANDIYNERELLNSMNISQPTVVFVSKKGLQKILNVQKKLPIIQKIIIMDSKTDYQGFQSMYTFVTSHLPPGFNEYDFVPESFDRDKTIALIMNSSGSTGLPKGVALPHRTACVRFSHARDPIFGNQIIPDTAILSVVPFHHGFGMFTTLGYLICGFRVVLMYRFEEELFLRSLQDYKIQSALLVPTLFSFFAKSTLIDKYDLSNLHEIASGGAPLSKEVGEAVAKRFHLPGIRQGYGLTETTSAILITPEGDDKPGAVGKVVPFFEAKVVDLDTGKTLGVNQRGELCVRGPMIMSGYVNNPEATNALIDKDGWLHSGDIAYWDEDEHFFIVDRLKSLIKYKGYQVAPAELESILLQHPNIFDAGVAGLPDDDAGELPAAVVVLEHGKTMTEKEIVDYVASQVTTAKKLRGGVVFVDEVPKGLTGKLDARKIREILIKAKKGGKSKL
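Biochemical qHTS of compounds, final roughly 60 µM downward over six points, against 10 nM purified firefly luciferase using Km concentrations of substrates (10 uM D-luciferin, 10 uM ATP) in Tris acetate pH 7.5 buffer; luminescence output.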
ELG1 genotox – inducers of genotoxicity in HEK293T ELG1-luciferase cells | AID 504466 | Potency, µM (top dose mostly 46 µM), inactives show at the highest dose activity change, positive = activation, hits mostly activators | actives 1.3% (n = 330,000) | HEK293T ELG1-luciferase reporter, luminescence, 16 h; further: % of control where 0% means no effect; nearly all actives have a fitted effect of over 60% in size
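HEK293T cells expressing luciferase-tagged ELG1 were exposed to compound or DMSO vehicle for 16 hr at 37 °C and 5% CO2. Luciferase activity was then measured with ONE-Glo after 30 min at room temperature.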
Rab9 prom act – Rab9 promoter activation | Huh7 Rab9 promoter-luciferase reporter, luminescence, 24 h | Potency, µM (top dose mostly 9.22 µM), without a hit: top-dose activation, negative = inhibition, most hits filed as activators | actives 2.8% (n = 320,000) | AID 485297; further: % of control where 0% means no effect; nearly all actives have a fitted effect of over 60% in size
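Luminescence from Amplite-detected luciferase (10 minutes, ambient) reports Rab9 promoter activation. Before that, stable Rab9-luciferase Huh7 cells (1500/well, reduced-serum OP-MEM I plus 10% FBS) were exposed to compound for 24 hours at 37C.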
NPC1 prom act – activators of NPC1 promoter | Huh7 NPC1 promoter luciferase reporter, 24 h | Potency, µM (titrated, usually from 9.22 µM), inactives show at the highest dose activation, hits mostly activators | actives 2.4% (n = 320,000) | AID 485313; further: % of control where 0% means no effect; nearly all actives have a fitted effect of over 60% in size
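Cells: Huh7 expressing luciferase under the NPC1 promoter, 1500/well. Seeded 2 h, compound added, incubated 24 h at 37 °C. Luciferase reagent, 10 min ambient, then luminescence.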
p53 reactivation – mutant p53 re-activation in reporter cells | Potency, µM (doses to about 92.2 µM), for the others: at the top dose activity change, positive = activation, usual class: activators | AID 504706 | H1299 p53-A138V BP100-luciferase reporter, luminescence, 24 h | actives 0.063% (n = 320,000); further: % of control where 0% means no effect; nearly all actives have a fitted effect of over 45% in size
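p53-null H1299 cells stably carrying temperature-sensitive p53-A138V and a BP100-luciferase reporter were pinned with compounds (4-point, 1:5 series) and held 24 hrs at 37 deg C. Luminescence was read 10 min after detection reagent.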
SMN2 splice enh – increases expression of the SMN2 splice variant. actives 2.8% (n = 210,000). Potency, µM (series often up to 46.1 µM), for the others: at the top dose activity change, positive = activation, actives largely listed as activators. HEK293 SMN2-luciferase splicing reporter, luminescence, 30-36 h; further: % of control where 0% means no effect; nearly all actives have a fitted effect of over 55% in size
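HEK293 cells carry an SMN2 […]–luciferase reporter in which exon 7 inclusion puts luciferase in frame. Cells were plated 10-12 h before compound addition, then incubated 30-36 h at 37C. ONE-Glo luminescence was read; sodium butyrate at 4.5 mM final served as control.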
Starred values were filed as active, the others as inactive; [ ] = dose if it differs, or a comment. The call rests on the fitted dose curve; in most records, active means well fitted curve in the direction sought with a large enough effect; inconclusive means small, poorly fitted or top-dose-only effect, or another doubt; inactive means no such curve, though single readings can be large; an effect the other way counts as inactive or inconclusive. Potency means the concentration at half of the fitted maximal effect.

`COc1ccc(CNCC(C)NCc2ccc(OC)c(OC)c2)cc1OC` (centres undefined) gave FLuc modulator 2.5%, ELG1 genotox -0.2%, Rab9 prom act -6.3%, NPC1 prom act -0.7% and p53 reactivation 0.4%.
CC(=O)N1CCc2c(sc3c2c(=O)n(CCc2ccccc2)c(=O)n3CC(=O)Nc2ccc(C)c(F)c2)C1 was read as FLuc modulator 1.4% and SMN2 splice enh -5.4%.
c1ccc(COc2ccc(OCCn3cncn3)cc2)cc1 was read as FLuc modulator 9.53µM*, ELG1 genotox 9.2µM*, Rab9 prom act 3.16µM*, NPC1 prom act 2.51µM*, p53 reactivation inconclusive and SMN2 splice enh 11.2µM*.
For CCOc1ccc(NC(=O)c2nsc(Cl)c2Cl)cc1 the results were FLuc modulator 4.78µM*, ELG1 genotox 4.61µM*, Rab9 prom act 1.41µM*, NPC1 prom act 2.24µM* and p53 reactivation 11.9%.
Screening COc1cccc2c(Nc3ccccc3C)cc(C)nc12 returned FLuc modulator 0.2%, ELG1 genotox -11.9%, Rab9 prom act -7.4%, NPC1 prom act -3.9% and p53 reactivation -2.3%.
Cn1cccc1C(=O)N1CCC2(CCCN(Cc3ccc(C#N)cc3)C2)CC1 was read as SMN2 splice enh -13.1%.
Screening C/C(=N/NC(=O)c1ccc(Br)o1)c1cccs1 returned FLuc modulator 16.9µM*, ELG1 genotox 9.2µM*, Rab9 prom act 3.98µM*, NPC1 prom act 2.51µM* and p53 reactivation 11.6%.
Screening Nc1ncnc2c1ncn2C[C@@H](O)C(=O)O returned SMN2 splice enh -25.9%[9.22 µM].
Screening Cc1ccccc1CNCCSc1nnnn1-c1ccccc1 returned FLuc modulator 5.0% and SMN2 splice enh -14.6%.
`O=C(NCc1ccc(Cl)cc1)c1cnn2ccccc12` gave FLuc modulator 13.5µM*, ELG1 genotox inconclusive, Rab9 prom act 2.51µM*, NPC1 prom act 3.98µM*, p53 reactivation inconclusive and SMN2 splice enh inconclusive.
O=C(c1ccc2c(c1)OCO2)n1nnc2ccccc21 was read as FLuc modulator 6.75µM*, ELG1 genotox -1.1%, Rab9 prom act 1.0%, NPC1 prom act -3.2%, p53 reactivation -21.0% and SMN2 splice enh -8.4%.
Screening COc1cccc2nc3cc(C)c(C)cc3nc12 returned FLuc modulator 0.757µM*, ELG1 genotox 1.46µM*, Rab9 prom act 0.891µM*, NPC1 prom act 0.891µM* and p53 reactivation 1.2%.
`O=C(O)[C@@H]1CCCNC1` gave SMN2 splice enh -8.3%[20.6 µM].
Screening O=C(Nc1ccc(OCC(=O)N2CCOCC2)cc1)c1ccccc1Cl returned FLuc modulator 1.69µM*, ELG1 genotox inconclusive, Rab9 prom act 24.1%, NPC1 prom act 22.4% and p53 reactivation -4.0%.
For CC(=O)Nc1cnc(NC(=O)c2cccc(F)c2)cc1C the results were FLuc modulator 30.1µM*, ELG1 genotox 14.6µM*, Rab9 prom act 2.82µM*, NPC1 prom act 1.58µM*, p53 reactivation inconclusive and SMN2 splice enh 11.2µM*.
Cc1ccc2[nH]cc(CCNC(=O)Nc3ccccc3)c2c1 was read as FLuc modulator 0.1%, ELG1 genotox -3.4%, Rab9 prom act -3.3%, NPC1 prom act 0.9%, p53 reactivation inconclusive and SMN2 splice enh -36.4%.
Screening CC(C)c1ccc(-n2cnn(-c3ncccc3[N+](=O)[O-])c2=O)cc1 returned FLuc modulator 3.01µM*, ELG1 genotox 2.31µM*, Rab9 prom act 0.891µM*, NPC1 prom act 1.12µM*, p53 reactivation 15.0% and SMN2 splice enh 7.94µM*.
`COc1ccc(-c2cc(C(F)(F)F)n3nc(C(=O)Nc4cc(Cl)cc(Cl)c4)cc3n2)cc1` gave FLuc modulator -2.8% and SMN2 splice enh -27.7%.
Cn1/c(=N/NC(=O)c2ccccc2F)sc2ccccc21 was read as FLuc modulator 15.1µM*, ELG1 genotox inconclusive, Rab9 prom act 2.82µM*, NPC1 prom act inconclusive, p53 reactivation 1.6% and SMN2 splice enh inconclusive.
For Nc1ncnc2c1ncn2[C@@H]1O[C@H](COP(=O)(O)OP(=O)(O)CP(=O)(O)O)[C@@H](O)[C@H]1O the results were SMN2 splice enh 12.7%.
CCC1Oc2ccccc2N(CC(=O)NCCCN2CCN(c3ccc(OC)cc3)CC2)C1=O (centres undefined) was read as FLuc modulator -1.2%, ELG1 genotox -2.5%, Rab9 prom act -4.7%, NPC1 prom act 1.4% and p53 reactivation -27.8%.
CCOC(=O)c1ccc(N=Nc2c(C)c(C#N)c(O)[nH]c2=O)cc1 was read as FLuc modulator 2.69µM*, ELG1 genotox inconclusive, Rab9 prom act 4.47µM*, NPC1 prom act 15.8%, p53 reactivation -1.0% and SMN2 splice enh 49.9%.
O=C(Nc1nc(-c2ccccc2)cs1)NC1CCCCC1 was read as FLuc modulator inconclusive, ELG1 genotox 23.1µM*, Rab9 prom act 20.4%, NPC1 prom act 17.3%, p53 reactivation inconclusive and SMN2 splice enh -27.5%.
`Cc1nc(-c2ccccc2)sc1C(=O)/C=C/c1ccc(Cl)cc1` gave FLuc modulator -16.2%, ELG1 genotox -7.1%, Rab9 prom act 0.2%, NPC1 prom act -3.2%, p53 reactivation 4.0% and SMN2 splice enh -23.6%.
`COc1ccc(Cl)cc1NC(=O)Cn1c(=O)c(-c2ccccc2NC(C)=O)nc2ccccc21` gave FLuc modulator -2.0%.
Cc1cc(C)nc(NC(=S)NC(=O)c2ccccc2)n1 was read as FLuc modulator 0.6%, ELG1 genotox 3.5%, Rab9 prom act inconclusive and NPC1 prom act inconclusive.
`CC1Cc2ccccc2N1C(=O)CSc1ncc(-c2ccc(F)cc2)n1C` (centres undefined) gave FLuc modulator 1.9µM*, ELG1 genotox inconclusive, Rab9 prom act 1.12µM*, NPC1 prom act 3.55µM*, p53 reactivation inconclusive and SMN2 splice enh 12.6µM*.
CC(=O)c1ccc(NC(=S)N2CCCCCC2)cc1 was read as FLuc modulator inconclusive, ELG1 genotox inconclusive, Rab9 prom act inconclusive, NPC1 prom act 16.8%, p53 reactivation 12.8% and SMN2 splice enh inconclusive.

Screening results: PubChem, National Center for Advancing Translational Sciences (NCATS)
